The panel holds about 83,000 compounds, 20% with a hit somewhere; the sample as a whole holds those more often.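 Cells were grown in 96-well plates and exposed to the test compound at a single concentration for 48 hours; results are reported as percent growth, with values below 10 considered active.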 Active and inactive are the calls of the source.
Key:
Experiment in all cases: NCI-60 one-dose screen, 48 h (100 = growth as untreated, 0 = no growth, -100 = all killed)
Conditions in all cases: 10 µM unless noted
DU-145 prostate = tested on: DU-145 prostate
K-562 leukemia = tested on: K-562 leukemia
MALME-3M melanoma = tested on: MALME-3M melanoma
MDA-MB-231 breast = tested on: MDA-MB-231 breast
RXF 393 renal = tested on: RXF 393 renal
SF-268 CNS = tested on: SF-268 CNS
SF-295 CNS = tested on: SF-295 CNS
UACC-257 melanoma = tested on: UACC-257 melanoma
M14 melanoma = tested on: M14 melanoma
HCT-15 colon = tested on: HCT-15 colon
HT29 colon = tested on: HT29 colon
SNB-75 CNS = tested on: SNB-75 CNS
SNB-19 CNS = tested on: SNB-19 CNS
U251 CNS = tested on: U251 CNS
PC-3 prostate = tested on: PC-3 prostate
SK-MEL-5 melanoma = tested on: SK-MEL-5 melanoma
LOX IMVI melanoma = tested on: LOX IMVI melanoma
SK-MEL-28 melanoma = tested on: SK-MEL-28 melanoma
UACC-62 melanoma = tested on: UACC-62 melanoma
SF-539 CNS = tested on: SF-539 CNS

Measured: growth

N#Cc1c2c(nc3n[nH]c(N)c13)CCCC2
inactive: DU-145 prostate 121% | K-562 leukemia 97.7% | MALME-3M melanoma 115% | MDA-MB-231 breast 106% | RXF 393 renal 92.9% | SF-268 CNS 101% | SF-295 CNS 101% | UACC-257 melanoma 101% | M14 melanoma 104% | HCT-15 colon 105% | HT29 colon 104% | SNB-75 CNS 85.6% | SNB-19 CNS 112% | U251 CNS 99.3% | PC-3 prostate 109% | SK-MEL-5 melanoma 118% | LOX IMVI melanoma 102% | SK-MEL-28 melanoma 122%

COc1c(C2CC(=O)Nc3c2cnn3Cc2ccco2)cc2c(c1OC)OCO2 (stereo unspecified)
inactive: MALME-3M melanoma 55.7% | MDA-MB-231 breast 16% | SF-268 CNS 34.1% | UACC-257 melanoma 68.4% | HCT-15 colon 18.5% | HT29 colon 11.2% | SNB-19 CNS 50.6% | U251 CNS 20.4% | UACC-62 melanoma 35.4% | SK-MEL-28 melanoma 40.7%
active: DU-145 prostate 5.85% | K-562 leukemia 5.69% | RXF 393 renal -30% | SF-295 CNS -20.6% | M14 melanoma 9.85% | SNB-75 CNS 8.9% | SK-MEL-5 melanoma 3.98%

COc1ccc(C(=O)/C=C/c2c(Cl)c3c(c(OC)c2Cl)OCC(=O)N3)cc1
inactive: DU-145 prostate 18.7% | MALME-3M melanoma 66.8% | MDA-MB-231 breast 34.9% | RXF 393 renal 36.3% | SF-268 CNS 29.9% | SF-295 CNS 32.1% | UACC-257 melanoma 50% | M14 melanoma 17.7% | HCT-15 colon 20.1% | SNB-75 CNS 37% | SNB-19 CNS 59.6% | U251 CNS 17% | PC-3 prostate 52.1% | SK-MEL-5 melanoma 21.2% | UACC-62 melanoma 46.7% | SK-MEL-28 melanoma 48.2%
active: K-562 leukemia 3.42% | HT29 colon 7.82%

COc1ccc(C(=O)c2sc3nc4c(c(C(F)(F)F)c3c2N)CN(C(C)=O)CC4)cc1OC
inactive: DU-145 prostate 104% | K-562 leukemia 78.2% | MALME-3M melanoma 88% | MDA-MB-231 breast 63.8% | RXF 393 renal 74.7% | SF-268 CNS 85% | SF-295 CNS 86.2% | UACC-257 melanoma 99.2% | M14 melanoma 100% | HCT-15 colon 84.7% | HT29 colon 95% | SNB-75 CNS 74.6% | SNB-19 CNS 95.8% | U251 CNS 78.3% | SK-MEL-5 melanoma 77.6% | UACC-62 melanoma 83.6% | LOX IMVI melanoma 78.4% | SK-MEL-28 melanoma 93.4%

COc1ccc(C2CC(=O)Nc3c2c(C)nn3-c2nc3ccccc3[nH]2)cc1 (stereo unspecified)
active: K-562 leukemia -33.9%
inactive: DU-145 prostate 89.1% | MALME-3M melanoma 28.8% | MDA-MB-231 breast 109% | RXF 393 renal 101% | SF-268 CNS 47.9% | SF-295 CNS 85.9% | UACC-257 melanoma 111% | M14 melanoma 84.5% | HCT-15 colon 99.6% | HT29 colon 103% | SNB-75 CNS 103% | SNB-19 CNS 113% | U251 CNS 103% | PC-3 prostate 38.7% | SK-MEL-5 melanoma 95.5% | UACC-62 melanoma 104% | SK-MEL-28 melanoma 105%

O=C(O)c1ccccc1Nc1cccc(S(F)(F)(F)(F)F)c1
inactive: DU-145 prostate 107% | K-562 leukemia 107% | MALME-3M melanoma 101% | MDA-MB-231 breast 110% | RXF 393 renal 116% | SF-268 CNS 94.2% | SF-295 CNS 99.4% | UACC-257 melanoma 102% | M14 melanoma 102% | HCT-15 colon 94.7% | HT29 colon 84.2% | SNB-75 CNS 91.3% | SNB-19 CNS 98.7% | U251 CNS 85.7% | PC-3 prostate 95.9% | SK-MEL-5 melanoma 95.6% | LOX IMVI melanoma 92.4% | SK-MEL-28 melanoma 108%

c1ccc(-c2nc(N3CCOCC3)c3c4c(sc3n2)CCCCC4)nc1
inactive: DU-145 prostate 71.5% | K-562 leukemia 58% | MALME-3M melanoma 32.6% | MDA-MB-231 breast 60.4% | RXF 393 renal 55.4% | SF-268 CNS 65.5% | SF-295 CNS 49.2% | UACC-257 melanoma 75.7% | M14 melanoma 67.6% | HCT-15 colon 59.5% | HT29 colon 54.5% | SNB-75 CNS 45.9% | SNB-19 CNS 62.5% | U251 CNS 59.9% | PC-3 prostate 41.7% | SK-MEL-5 melanoma 23.4% | LOX IMVI melanoma 83.2%

O=C1C[C@H](N2C(=O)c3ccccc3S2(=O)=O)C2CO[C@@H]1O2
inactive: DU-145 prostate 87.8% | K-562 leukemia 55.6% | MALME-3M melanoma 97.2% | MDA-MB-231 breast 110% | RXF 393 renal 86.8% | SF-268 CNS 102% | SF-295 CNS 93.7% | UACC-257 melanoma 84.3% | M14 melanoma 84.2% | HCT-15 colon 59.6% | HT29 colon 70.4% | SNB-75 CNS 91.3% | SNB-19 CNS 106% | U251 CNS 93.3% | SK-MEL-5 melanoma 96.2% | UACC-62 melanoma 100% | LOX IMVI melanoma 18.9% | SK-MEL-28 melanoma 66.1%

O=C1/C(=C/c2ccc(Cl)cc2Cl)CN(S(=O)(=O)c2ccccc2)C/C1=C\c1ccc(Cl)cc1Cl
active: DU-145 prostate 9.52% | K-562 leukemia 0.787% | MDA-MB-231 breast -23.2% | RXF 393 renal -87% | SF-268 CNS 4.96% | SF-539 CNS -54.1% | HCT-15 colon -14.7% | HT29 colon -27.5% | PC-3 prostate 6.14% | UACC-62 melanoma 2.57% | LOX IMVI melanoma -58.7%
inactive: MALME-3M melanoma 36.8% | M14 melanoma 20.5% | SNB-75 CNS 27.8% | SNB-19 CNS 39.1% | SK-MEL-5 melanoma 47.5% | SK-MEL-28 melanoma 34.4%

COc1ccccc1N1CCN(CCn2c(=O)c3c(c4ccccc4n3C)n(C)c2=O)CC1
inactive: DU-145 prostate 107% | K-562 leukemia 100% | MALME-3M melanoma 110% | MDA-MB-231 breast 90.4% | RXF 393 renal 101% | SF-268 CNS 96.2% | SF-295 CNS 97.8% | UACC-257 melanoma 90.6% | M14 melanoma 98.8% | HCT-15 colon 101% | HT29 colon 68.3% | SNB-75 CNS 107% | U251 CNS 84.2% | PC-3 prostate 84.4% | SK-MEL-5 melanoma 95.8% | UACC-62 melanoma 92.4% | LOX IMVI melanoma 96.3% | SK-MEL-28 melanoma 115%

COc1ccc(CN2C(=O)/C(=C\c3cc(OC)c(OC)c(OC)c3)c3cc(OC)ccc32)cc1
inactive: MALME-3M melanoma 36.4% | MDA-MB-231 breast 11.1% | SF-295 CNS 39.7% | UACC-257 melanoma 25.7% | SNB-75 CNS 28.3% | PC-3 prostate 28.9%
active: DU-145 prostate 7.67% | K-562 leukemia 1.94% | RXF 393 renal -53% | SF-268 CNS 7.98% | M14 melanoma -28% | HCT-15 colon -36.6% | HT29 colon -25.3% | U251 CNS -48% | SK-MEL-5 melanoma 1.57% | UACC-62 melanoma -10.4% | LOX IMVI melanoma -71.8% | SK-MEL-28 melanoma -31.8%

O=c1c2cccc3c(Nc4c(F)cccc4F)ccc(c32)c2nc3ccccc3n12
inactive: DU-145 prostate 104% | K-562 leukemia 84.9% | MALME-3M melanoma 93.8% | MDA-MB-231 breast 82.1% | RXF 393 renal 116% | SF-268 CNS 97.8% | SF-539 CNS 100% | M14 melanoma 100% | HCT-15 colon 75.5% | HT29 colon 93.4% | SNB-75 CNS 80% | SNB-19 CNS 103% | PC-3 prostate 84.5% | SK-MEL-5 melanoma 81.8% | UACC-62 melanoma 86.9% | LOX IMVI melanoma 86.9% | SK-MEL-28 melanoma 109%

COc1ncc(-c2ccc3ncnc(Nc4cccc(Cl)c4)c3c2)cc1NS(C)(=O)=O
active: MALME-3M melanoma -2.69% | RXF 393 renal 7.92% | SNB-75 CNS 9.09%
inactive: DU-145 prostate 27.4% | K-562 leukemia 56.3% | MDA-MB-231 breast 43.8% | SF-268 CNS 44.8% | SF-295 CNS 32.1% | M14 melanoma 46.9% | HCT-15 colon 30.8% | HT29 colon 22.3% | SNB-19 CNS 37.6% | U251 CNS 46.8% | SK-MEL-5 melanoma 23.3% | UACC-62 melanoma 19.1% | LOX IMVI melanoma 35.3%

CCCCCCCCCCCCCCCCCCSC1=CC(=O)C(OC)=C(OC)C1=O
inactive: DU-145 prostate 113% | K-562 leukemia 82.2% | MALME-3M melanoma 112% | MDA-MB-231 breast 93.5% | RXF 393 renal 97.7% | SF-268 CNS 110% | SF-295 CNS 97.9% | UACC-257 melanoma 90.8% | M14 melanoma 74.6% | HCT-15 colon 98.7% | HT29 colon 107% | SNB-75 CNS 95.1% | U251 CNS 76.4% | PC-3 prostate 52% | SK-MEL-5 melanoma 86.3% | UACC-62 melanoma 77% | LOX IMVI melanoma 45.9% | SK-MEL-28 melanoma 97.3%

COc1ccc(C(=O)c2sc3nc4c(cc3c2N)CCCC4)cc1OC
active: SK-MEL-5 melanoma -11.4%
inactive: DU-145 prostate 62% | K-562 leukemia 10.9% | MALME-3M melanoma 63% | MDA-MB-231 breast 46.3% | RXF 393 renal 31.6% | SF-268 CNS 63.9% | SF-295 CNS 28.6% | UACC-257 melanoma 79.6% | M14 melanoma 27.7% | HCT-15 colon 31.2% | HT29 colon 19% | SNB-75 CNS 49.3% | U251 CNS 39.9% | PC-3 prostate 50.8% | UACC-62 melanoma 36.2% | SK-MEL-28 melanoma 47.3%

O=C1Nc2ccccc2/C1=C/C(=N/c1nnc(-c2ccc(Cl)cc2)s1)c1ccccc1
inactive: DU-145 prostate 30.5% | MDA-MB-231 breast 35.5% | SF-268 CNS 55.9% | SF-539 CNS 27.9% | M14 melanoma 52.2% | SNB-75 CNS 76.4% | SNB-19 CNS 100% | PC-3 prostate 75.7% | SK-MEL-5 melanoma 78.3% | SK-MEL-28 melanoma 61.2%
active: K-562 leukemia 8.67% | MALME-3M melanoma -26.5% | RXF 393 renal -63.3% | HCT-15 colon 3.35% | HT29 colon -56.3% | LOX IMVI melanoma -79.3%

O=S(=O)(NCCCNc1cc(-c2cn(-c3ccccc3)nc2-c2ccccc2)ccn1)c1ccc(C(F)(F)F)cc1
inactive: DU-145 prostate 75.9% | K-562 leukemia 15.8% | MALME-3M melanoma 70% | MDA-MB-231 breast 52.5% | RXF 393 renal 48% | SF-268 CNS 58.2% | SF-295 CNS 38.8% | M14 melanoma 53.1% | HCT-15 colon 41% | HT29 colon 20.5% | SNB-75 CNS 58.6% | SNB-19 CNS 66.9% | U251 CNS 44.4% | PC-3 prostate 17.6% | SK-MEL-5 melanoma 36.8% | UACC-62 melanoma 69.8% | LOX IMVI melanoma 54%
